Molecules are shown by their SMILES. Compounds without any hit were thinned out: in the full panel of roughly 83,000, 20% have a hit.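 Plates (96-well) were seeded with cells, treated with compound at one concentration, and incubated for 48 hours before percent growth was determined.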 Unmarked numbers belong to inactive results. Calls of active or inactive are those of the source. How the source made its calls: active means growth percent below 10; inactive means the rest.

Among the data in PubChem BioAssay (NCI) are growth values, retold here.

Test systems include DU-145 prostate; K-562 leukemia; MALME-3M melanoma; MDA-MB-231 breast; RXF 393 renal; SF-268 CNS; SF-295 CNS; SF-539 CNS; UACC-257 melanoma; M14 melanoma; HCT-15 colon; HT29 colon; SNB-75 CNS; SNB-19 CNS; U251 CNS; PC-3 prostate; SK-MEL-5 melanoma; UACC-62 melanoma; LOX IMVI melanoma; SK-MEL-28 melanoma.
What all share (assay): NCI-60 one-dose screen, 48 h (100 = growth as untreated, 0 = no growth, -100 = all killed)
Holding throughout (details): 10 µM unless noted

As to `CCCCC(CCCCCC(CCCC)C1NC(C)Cc2cc(OC)c(OC)cc21)C1NC(C)Cc2cc(OC)c(OC)cc21` (stereo not given), the growth in the assay on DU-145 prostate was -100% (active); in the assay on K-562 leukemia, -76.8% (active); with MALME-3M melanoma it was -73.4% (active); in the assay on MDA-MB-231 breast it was -67.4% (active); with RXF 393 renal, -89.4% (active); in the assay on SF-268 CNS, -88.6% (active). For the same compound, the growth is -70.7% (active) in the assay with SF-295 CNS; -95.8% (active) in the assay with SF-539 CNS; -80.6% (active) in the assay with UACC-257 melanoma; -90.2% (active) with M14 melanoma; -95.5% (active) in the assay on HCT-15 colon; -86.3% (active) with HT29 colon. Besides, the growth was -99.9% (active) with SNB-75 CNS; -69.8% (active) in the assay with SNB-19 CNS; -94.7% (active) with U251 CNS; -60.8% (active) with PC-3 prostate; -96.1% (active) with SK-MEL-5 melanoma; -70% (active) with UACC-62 melanoma. The growth was -99.1% (active) in the assay with LOX IMVI melanoma and -98% (active) with SK-MEL-28 melanoma.

On to `CC1(C)CC[C@]2(C(N)=O)CC[C@]3(C)C(=CC[C@@H]4[C@@]5(C)C/C(=C/c6cccnc6)C(=O)C(C)(C)[C@@H]5CC[C@]43C)[C@@H]2C1`, for which the growth was -18% [100 µM] (active) in the assay with DU-145 prostate; 4.29% [100 µM] (active) with K-562 leukemia; -75.9% [100 µM] (active) in the assay with MALME-3M melanoma; -45.2% [100 µM] (active) with MDA-MB-231 breast; -63% [100 µM] (active) in the assay on RXF 393 renal; -5.09% [100 µM] (active) in the assay with SF-268 CNS. Moreover, the growth in the assay on SF-295 CNS is -53.9% [100 µM] (active); with SF-539 CNS, -61.5% [100 µM] (active); in the assay on UACC-257 melanoma, -54.7% [100 µM] (active); in the assay on M14 melanoma, -11.2% [100 µM] (active); with HCT-15 colon it was -65.6% [100 µM] (active); in the assay with HT29 colon, -35.6% [100 µM] (active). The growth with SNB-75 CNS is -17.6% [100 µM] (active); in the assay with SNB-19 CNS, -90.1% [100 µM] (active); in the assay on U251 CNS, -83.2% [100 µM] (active); with PC-3 prostate, -19.6% [100 µM] (active); in the assay on SK-MEL-5 melanoma, -100% [100 µM] (active); in the assay on UACC-62 melanoma, -70.5% [100 µM] (active). For the same compound, the growth with SK-MEL-28 melanoma is -59.7% [100 µM] (active).

`O=C(N=c1n(-c2ccccc2)nc2n1CCN2C1=NCCN1)c1ccc(Cl)cc1`: the growth in the assay with DU-145 prostate is 95.7%; in the assay with K-562 leukemia, 71.9%; in the assay on MALME-3M melanoma, 91.3%; in the assay on MDA-MB-231 breast it was 69.5%; in the assay on RXF 393 renal, 61.9%; with SF-268 CNS it was 83.8%. The growth with SF-295 CNS was 97.1%; with SF-539 CNS, 77.8%; in the assay with UACC-257 melanoma it was 102%; with M14 melanoma it was 107%; in the assay with HCT-15 colon, 82.5%; with HT29 colon, 67.5%. The growth is 66.3% with SNB-75 CNS; 91.9% in the assay on SNB-19 CNS; 80.8% in the assay on U251 CNS; 72.7% in the assay on PC-3 prostate; 65.6% with SK-MEL-5 melanoma; 64.1% with UACC-62 melanoma. Moreover, the growth in the assay with SK-MEL-28 melanoma is 81.3%.

For the compound `CC1(C(=O)O)CCC(N)(C(=O)O)C1(C)C` (stereo not given), the growth with DU-145 prostate is 118%; in the assay on K-562 leukemia, 107%; with MALME-3M melanoma, 113%; in the assay on MDA-MB-231 breast it was 108%; with RXF 393 renal, 126%; in the assay with SF-268 CNS it was 112%. In addition, the growth with SF-295 CNS was 97.3%; in the assay on SF-539 CNS, 108%; in the assay on UACC-257 melanoma, 121%; in the assay with M14 melanoma it was 110%; in the assay with HCT-15 colon, 106%; in the assay on HT29 colon, 103%. Also, the growth in the assay on SNB-75 CNS was 90%; in the assay with SNB-19 CNS, 105%; with U251 CNS, 105%; in the assay on PC-3 prostate it was 88.8%; in the assay on SK-MEL-5 melanoma it was 107%; in the assay on UACC-62 melanoma, 107%. In the assay on SK-MEL-28 melanoma, the growth was 109%.

As to `Cc1cc(-c2ccc(N=Nc3c(S(=O)(=O)O)cc4cc(S(=O)(=O)O)cc(N)c4c3O)c(C)c2)ccc1N=Nc1cc(S(=O)(=O)O)c2ccccc2c1O`, the growth in the assay on DU-145 prostate was 112%; in the assay with K-562 leukemia, 98%; with MALME-3M melanoma it was 89%; in the assay with MDA-MB-231 breast it was 92.4%; in the assay on RXF 393 renal it was 107%; in the assay on SF-268 CNS, 95.6%. In addition, the growth in the assay on SF-295 CNS is 103%; in the assay with SF-539 CNS, 88.4%; in the assay on UACC-257 melanoma, 97.7%; in the assay with M14 melanoma it was 101%; in the assay with HCT-15 colon, 104%; with HT29 colon, 100%. Moreover, the growth in the assay with SNB-75 CNS was 98.5%; in the assay on SNB-19 CNS it was 94.4%; in the assay with U251 CNS it was 99.5%; with PC-3 prostate, 96.9%; in the assay on SK-MEL-5 melanoma, 100%; with UACC-62 melanoma it was 93.6%. Moreover, the growth in the assay with LOX IMVI melanoma was 106%; in the assay on SK-MEL-28 melanoma, 107%.

Turning to `O=C(COc1cccc(/C=C2\Oc3ccccc3C2=O)c1)c1ccc([N+](=O)[O-])cc1`, the growth in the assay with DU-145 prostate was 111%; in the assay with K-562 leukemia, 70.7%; with MALME-3M melanoma, 108%; in the assay with MDA-MB-231 breast, 72.6%; in the assay on RXF 393 renal, 97.6%; in the assay with SF-268 CNS, 96.2%. Besides, the growth with SF-295 CNS was 197%; with SF-539 CNS it was 97.4%; in the assay with UACC-257 melanoma, 97.6%; in the assay with M14 melanoma it was 100%; with HCT-15 colon, 94.2%; in the assay on HT29 colon it was 108%. For the same compound, the growth is 81.7% with SNB-75 CNS; 91.3% in the assay with SNB-19 CNS; 93.6% in the assay on U251 CNS; 86.6% in the assay with PC-3 prostate; 99% in the assay on SK-MEL-5 melanoma; 72.2% in the assay on UACC-62 melanoma. In addition, in the assay with SK-MEL-28 melanoma, the growth was 135%.

In the case of `O=C1CN(Cc2ccc(C(=O)NO)cc2)C(=O)[C@@H](Cc2ccccc2)N1`, the growth with DU-145 prostate is 111%; in the assay with K-562 leukemia, 98%; with MALME-3M melanoma, 94%; in the assay on MDA-MB-231 breast, 102%; in the assay with RXF 393 renal, 112%; in the assay with SF-268 CNS, 99.7%. Also, the growth is 99.3% in the assay on SF-295 CNS; 99.7% in the assay with SF-539 CNS; 93.2% with UACC-257 melanoma; 107% in the assay with M14 melanoma; 104% in the assay on HCT-15 colon; 113% with HT29 colon. In addition, the growth in the assay on SNB-75 CNS is 85.9%; with SNB-19 CNS it was 98.5%; with U251 CNS, 92.4%; in the assay on PC-3 prostate, 97.9%; with SK-MEL-5 melanoma, 107%; in the assay on UACC-62 melanoma, 99.2%. Besides, the growth with SK-MEL-28 melanoma was 105%.

`CCOC(=O)COc1c(C)cc(SSc2cc(C)c(OCC(=O)OCC)c(C)c2)cc1C`: the growth with DU-145 prostate is 108%; in the assay with K-562 leukemia, 96.2%; in the assay with MALME-3M melanoma, 110%; in the assay with MDA-MB-231 breast, 107%; with RXF 393 renal, 126%; in the assay on SF-268 CNS, 99%. Further, the growth is 105% in the assay with SF-295 CNS; 112% in the assay with SF-539 CNS; 80.8% in the assay on UACC-257 melanoma; 103% in the assay with M14 melanoma; 88.8% with HCT-15 colon; 97.8% with HT29 colon. Moreover, the growth was 87.9% in the assay on SNB-75 CNS; 109% with SNB-19 CNS; 75.4% in the assay on U251 CNS; 65.2% in the assay on PC-3 prostate; 94.6% in the assay on SK-MEL-5 melanoma; 87.3% with UACC-62 melanoma. The growth with LOX IMVI melanoma was 103%; in the assay on SK-MEL-28 melanoma, 100%.
